# Inconclusive results are not listed. Unmarked numbers belong to inactive results. Activity calls are given as the source filed them. The call rests on the fitted dose curve; in most records, active means well fitted inhibition curve with a large enough effect in the repeat runs; inconclusive means weak or mixed curves; inactive means no such curve, though single readings can be large or run the other way.
# Biological target: Cytochrome P450 3A4 (Homo sapiens) (UniProt P08684)
# Test: Cytochrome P450 Family 3 Subfamily A Member 4 (CYP3A4) small molecule antagonists: luciferase reporter qHTS assay (AID 1671201); further: nearly all actives have a fitted effect of over 50% in size
# Conditions: P450-Glo CYP3A4 enzyme, luciferin luminescence, 1 h; series mostly up to 115 µM; activity change, negative = inhibition: at the top concentration
# Excerpt: National Center for Advancing Translational Sciences [NCATS]
# U.S. Environmental Protection Agency [EPA]
# National Institutes of Environmental Health Sciences [NIEHS]
# National Toxicology Program [NTP]
# U.S. Food and Drug Administration [FDA]
# Cytochrome P450 (CYP) enzymes are membrane-bound hemeproteins that play a key role in metabolism of drugs and xenobiotics. Evaluation of the effect of chemicals on CYP isozymes is useful to minimize the adverse drug reactions and toxicities in drug development process. Tox21 chemicals were tested for their effect on CYP enzyme activities by using P450-Glo (TM) screening systems (Promega Corporation, Madison, WI). These systems provide a luminescent method containing proluciferin substrates and are converted to luciferin products by CYP isozymes. The luciferin products formed are detected with a luciferin detection reagent, and the amount of light produced is proportional to CYP activity. P450-Glo (TM) CYP3A4 screening system (Catalog. No. V9910) was used to detect the compounds that interfere in CYP3A4 activity. The positive control compound used for CYP3A4 assay is ketoconazole (Sigma-Aldrich, St. Louis, MO).
# Tox21 Assay Protocol Summary:
# Two ul of enzyme-substrate mix was dispensed into medium binding white/solid 1536-well plates (Greiner Bio-One North America Inc., Monroe, NC) using a BioRaptr Flying Reagent Dispenser (FRD, Beckman Coulter, Brea, CA). Compounds dissolved in DMSO and positive control (ketoconazole) were transferred to the assay plates at 23 nl using a Pintool station (Wako, San Diego, CA). The assay plates were incubated at room temperature for 10 min. Then 2 ul of NADPH regeneration solution was added to each well of the assay plates using an FRD and incubated at room temperature for 1 h. The reaction was stopped by adding 4 ul of detection reagent using an FRD and after 20 min incubation at room temperature the luminescence signal was measured using a ViewLux plate reader (Perkin Elmer, Shelton, CT). Data were expressed as relative luminescence units.
# On the % scale 0 is the no-effect control and ±100 the full control effect; potency means the concentration at half of the fitted maximal effect.
# Chain of Cytochrome P450 3A4 (Homo sapiens) (P08684 whole entry, looked up): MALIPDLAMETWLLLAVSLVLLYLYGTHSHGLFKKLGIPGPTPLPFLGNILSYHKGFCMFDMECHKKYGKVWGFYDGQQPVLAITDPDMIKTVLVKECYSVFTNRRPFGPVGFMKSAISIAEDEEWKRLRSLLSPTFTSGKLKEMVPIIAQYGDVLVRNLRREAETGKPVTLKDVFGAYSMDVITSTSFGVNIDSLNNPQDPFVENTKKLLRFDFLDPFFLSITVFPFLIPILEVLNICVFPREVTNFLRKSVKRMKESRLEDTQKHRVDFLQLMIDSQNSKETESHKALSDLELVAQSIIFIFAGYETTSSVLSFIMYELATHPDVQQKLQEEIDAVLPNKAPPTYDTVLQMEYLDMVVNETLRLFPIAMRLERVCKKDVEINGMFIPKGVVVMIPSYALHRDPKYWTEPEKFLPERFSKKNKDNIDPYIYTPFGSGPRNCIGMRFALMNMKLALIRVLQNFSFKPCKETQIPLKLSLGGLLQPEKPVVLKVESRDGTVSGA
SMILES,"activity change, negative = inhibition",Potency
CC1=C2C[C@H]3[C@@H](CC=C4C[C@@H](O)CC[C@@]43C)[C@@H]2CC[C@]12O[C@@H]1C[C@H](C)CN[C@H]1[C@H]2C,4.06% [at 52.9 µM],
CC(Cl)CCl (stereo not given),-1.46%,
COP(=S)(OC)Oc1nc(Cl)c(Cl)cc1Cl,,11.2 µM (active)
CCNc1nc(NC(C)C(C)C)nc(SC)n1 (stereo not given),4.97%,
O=C(O)CCCCCCNC1c2ccccc2CCc2ccccc21,-3.22% [at 52.9 µM],
CCC1COC(Cn2cncn2)(c2ccc(Cl)cc2Cl)O1 (stereo not given),,0.0894 µM (active)
O=S1(=O)OCC2C(CO1)C1(Cl)C(Cl)=C(Cl)C2(Cl)C1(Cl)Cl (stereo not given),,0.224 µM (active)
C#CCO,26%,
CCCCc1ccccc1,3.74%,
O=S(=O)(O)F,-3.43%,
COP(=O)(OC)O/C(=C\Cl)c1cc(Cl)c(Cl)cc1Cl,76.4%,
Cc1cnc2c(C(=O)O)c(Cl)ccc2c1,1.79%,
CCNS(=O)(=O)C(F)(F)C(F)(F)C(F)(F)C(F)(F)C(F)(F)C(F)(F)C(F)(F)C(F)(F)F,-24.9%,
CCC[CH2][Sn]([CH2]CCC)([CH2]CCC)[CH2]CCC,2.65%,
N#CCCl,,66 µM (active)
Clc1ccc(C2(Cn3cncn3)OCCO2)c(Cl)c1,,0.502 µM (active)
Cc1ccn2nc(S(=O)(=O)Nc3c(F)cccc3F)nc2n1,10.1%,
N#CC(C#N)=NNc1cccc(Cl)c1,,11.2 µM (active)
O=[N+]([O-])C(Br)Br,53.6%,
CNC(=O)O/N=C(\C)C(C)S(C)(=O)=O (stereo not given),-12.6% [at 1.09 mM],

SMILES,"activity change, negative = inhibition",Potency
O=c1[nH]c(Cl)c(Cl)cc1Cl,173%,
CCCCC/C=C\C/C=C\C/C=C\C/C=C\CCCC(=O)NCC(=O)O,4.4% [at 52.9 µM],
CNC(=O)CSP(=O)(OC)OC,2.04%,
CSSC,-16.2%,
CSC1=N[C@@](C)(c2ccccc2)C(=O)N1Nc1ccccc1,,31.7 µM (active)
CSC(=O)c1c(C(F)F)nc(C(F)(F)F)c(C(=O)SC)c1CC(C)C,,6.29 µM (active)
CC1CCCC1,,27.8 µM (active)
O=C(Nc1ccc(F)cc1F)c1cccnc1Oc1cccc(C(F)(F)F)c1,-25%,
Nc1ccc(Cl)cc1C(=O)c1ccccc1F,52% [at 52.9 µM],
CCCCCCCc1ccc(O)cc1,-17.9%,
O=C(N[C@@H]1N=C(c2ccccc2F)c2cccc3c2N(CC3)C1=O)c1cc2ccccc2[nH]1,-7.15% [at 52.9 µM],
COC(=O)c1cc(Oc2ccc(Cl)cc2Cl)ccc1[N+](=O)[O-],161%,
COC(=O)N(OC)c1ccccc1COc1ccn(-c2ccc(Cl)cc2)n1,-8.97%,
C=Cc1cccc(CCl)c1,5.74% [at 300 µM],
O=[N+]([O-])c1ccc(CCl)cc1,23.9%,
C#CCC1=C(C)C(OC(=O)C2C(C=C(C)C)C2(C)C)CC1=O (stereo not given),,8.88 µM (active)
CC(C)N(C(=O)CCl)c1ccccc1,,inactive
CC[N+]1(CC)CCC(OC(=O)C(O)(c2ccccc2)c2ccccc2)C1 (stereo not given),-25% [at 52.9 µM],
CCC(C)Br (stereo not given),2.38%,
CC(C)=CC1C(C(=O)OC(C#N)c2cccc(Oc3ccccc3)c2)C1(C)C (stereo not given),-22.1%,
